{"source": "the supplement of paper PMC9023506", "note": "Counter-ions that a name gives are not always drawn."}
{"system": "Danio rerio larvae (5 dpf)", "test": "startle response to 20-s acoustic pulses, difference vs DMSO (percentage points (treated minus DMSO)); higher = more of the behaviour than the DMSO vehicle control", "conditions": "10 µM; exposure time: 3 h pre-incubation + 3 h imaging", "procedure": "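5-dpf wild-type zebrafish larvae were imaged in 96-well plates. They were treated with 190 Tocris FDA-approved drugs at 10 µM (1 µl/ml DMSO) for 3 h before and 3 h during imaging at 28.5 °C, 48 larvae per drug. Automated image analysis gave % time moving and optomotor responses. Values are drug group mean minus DMSO vehicle mean (n=844), in percentage points, for 10 behaviours.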"}
{"smiles": "CN1CC(=O)N2[C@H](c3ccc4c(c3)OCO4)c3[nH]c4ccccc4c3C[C@@H]2C1=O", "note": "[Tadalafil]", "startle response to 20-s acoustic pulses": 7.96}
{"smiles": "CCOc1cc(CC(=O)N[C@@H](CC(C)C)c2ccccc2N2CCCCC2)ccc1C(=O)O", "note": "[Repaglinide]", "startle response to 20-s acoustic pulses": -5.51}
{"smiles": "COc1ccc(Cl)cc1C(=O)NCCc1ccc(S(=O)(=O)NC(=O)NC2CCCCC2)cc1", "note": "[Glibenclamide]", "startle response to 20-s acoustic pulses": 6.49}
{"smiles": "CCOc1ccccc1OCCN[C@H](C)Cc1ccc(OC)c(S(N)(=O)=O)c1", "note": "[Tamsulosin hydrochloride]", "startle response to 20-s acoustic pulses": 3.87}
{"smiles": "COc1ccc([C@@H]2Sc3ccccc3N(CCN(C)C)C(=O)[C@@H]2OC(C)=O)cc1", "note": "[Diltiazem hydrochloride]", "startle response to 20-s acoustic pulses": 0.061}
{"smiles": "CC(=O)Oc1ccccc1C(=O)O", "note": "[Aspirin]", "startle response to 20-s acoustic pulses": -4.27}
{"smiles": "CC1(C)O[C@@H]2[C@@H](CO[C@@]3(COS(N)(=O)=O)OC(C)(C)O[C@@H]23)O1", "note": "[Topiramate]", "startle response to 20-s acoustic pulses": 0.811}
{"smiles": "Nc1ncn([C@@H]2O[C@H](CO)[C@@H](O)[C@H]2O)c(=O)n1", "note": "[5-Azacytidine]", "startle response to 20-s acoustic pulses": 2.64}
{"smiles": "Nc1nc(F)nc2c1ncn2[C@@H]1O[C@H](CO)[C@@H](O)[C@@H]1O", "note": "[Fludarabine]", "startle response to 20-s acoustic pulses": 3.23}
{"smiles": "O=C(O)CCCc1ccccc1", "note": "[Sodium 4-Phenylbutyrate]", "startle response to 20-s acoustic pulses": -5.04}
{"smiles": "CCc1nc(N)nc(N)c1-c1ccc(Cl)cc1", "note": "[Pyrimethamine]", "startle response to 20-s acoustic pulses": 1.7}
{"smiles": "COc1c(C)c2c(c(O)c1C/C=C(\\C)CCC(=O)OCCN1CCOCC1)C(=O)OC2", "note": "[Mycophenolate mofetil]", "startle response to 20-s acoustic pulses": 3.73}
{"smiles": "C#C[C@]1(O)CC[C@H]2[C@@H]3CCC4=CC(=O)CC[C@@H]4[C@H]3CC[C@@]21CC", "note": "[Levonorgestrel]", "startle response to 20-s acoustic pulses": -4.51}
{"smiles": "CC(C)(C#N)c1cc(Cn2cncn2)cc(C(C)(C)C#N)c1", "note": "[Anastrozole]", "startle response to 20-s acoustic pulses": -0.38}
{"smiles": "NS(=O)(=O)c1cc(C(=O)O)c(NCc2ccco2)cc1Cl", "note": "[Furosemide]", "startle response to 20-s acoustic pulses": -4.02}
{"smiles": "CNCc1ccc(-c2[nH]c3cc(F)cc4c3c2CCNC4=O)cc1", "note": "[Rucaparib camsylate]", "startle response to 20-s acoustic pulses": -4.08}
{"smiles": "C[C@H]1O[C@H](O[C@H]2[C@H](O)[C@@H](O)[C@@H](O[C@H]3[C@H](O)[C@@H](O)C(O)O[C@@H]3CO)O[C@@H]2CO)[C@H](O)[C@@H](O)[C@@H]1N[C@H]1C=C(CO)[C@@H](O)[C@H](O)[C@H]1O", "note": "(stereo not given in full) [Acarbose]", "startle response to 20-s acoustic pulses": -6.81}
{"smiles": "CC(C)CN(C[C@@H](O)[C@H](Cc1ccccc1)NC(=O)O[C@H]1CO[C@H]2OCC[C@H]21)S(=O)(=O)c1ccc(N)cc1", "note": "[Darunavir]", "startle response to 20-s acoustic pulses": -1.98}
{"smiles": "Cc1c(-c2ccc(O)cc2)n(Cc2ccc(OCCN3CCCCCC3)cc2)c2ccc(O)cc12", "note": "[Bazedoxifene acetate]", "startle response to 20-s acoustic pulses": -4.17}
{"smiles": "O=C(O)c1cc(/N=N/c2ccc(S(=O)(=O)Nc3ccccn3)cc2)ccc1O", "note": "[Sulfasalazine]", "startle response to 20-s acoustic pulses": -1.02}
{"smiles": "COc1ccc(-c2ccc3cc(C(=O)O)ccc3c2)cc1C12CC3CC(CC(C3)C1)C2", "note": "[Adapalene]", "startle response to 20-s acoustic pulses": 0.11}
{"smiles": "CC(=O)Oc1cc2c(s1)CCN(C(C(=O)C1CC1)c1ccccc1F)C2", "note": "(stereo not given) [Prasugrel]", "startle response to 20-s acoustic pulses": -10.9}
{"smiles": "Nc1cc(N2CCCCC2)nc(N)[n+]1[O-]", "note": "[Minoxidil]", "startle response to 20-s acoustic pulses": -2.65}
{"smiles": "CCCN(CCC)S(=O)(=O)c1ccc(C(=O)O)cc1", "note": "[Probenecid]", "startle response to 20-s acoustic pulses": 1.66}
{"smiles": "COCCCOc1cc(C[C@@H](C[C@H](N)[C@@H](O)C[C@H](C(=O)NCC(C)(C)C(N)=O)C(C)C)C(C)C)ccc1OC", "note": "[Aliskiren hemifumarate]", "startle response to 20-s acoustic pulses": -0.0432}
{"smiles": "N#Cc1ccc(C(c2ccc(C#N)cc2)n2cncn2)cc1", "note": "[Letrozole]", "startle response to 20-s acoustic pulses": 5.37}
{"smiles": "OC(CNCC(O)C1CCc2cc(F)ccc2O1)C1CCc2cc(F)ccc2O1", "note": "(stereo not given) [Nebivolol hydrochloride]", "startle response to 20-s acoustic pulses": -6.21}
{"smiles": "CC#C[C@]1(O)CC[C@H]2[C@@H]3CCC4=CC(=O)CCC4=C3[C@@H](c3ccc(N(C)C)cc3)C[C@@]21C", "note": "[Mifepristone]", "startle response to 20-s acoustic pulses": 0.769}
{"smiles": "CCOC(=O)C1=C(C)NC(C)=C(C(=O)OC)C1c1cccc(Cl)c1Cl", "note": "(stereo not given) [Felodipine]", "startle response to 20-s acoustic pulses": 9.85}
{"smiles": "Cc1ccc(O)c([C@H](CCN(C(C)C)C(C)C)c2ccccc2)c1", "note": "[Tolterodine L-tartrate]", "startle response to 20-s acoustic pulses": -5.76}
{"smiles": "CN1CCC[C@@H]1Cc1c[nH]c2ccc(CCS(=O)(=O)c3ccccc3)cc12", "note": "[Eletriptan hydrobromide]", "startle response to 20-s acoustic pulses": 1.42}
{"smiles": "Cc1ccc(NC(=O)c2ccc(CN3CCN(C)CC3)cc2)cc1Nc1nccc(-c2cccnc2)n1", "note": "[Imatinib mesylate]", "startle response to 20-s acoustic pulses": 5.5}
{"smiles": "Nc1nc2[nH]cc(CCc3ccc(C(=O)N[C@@H](CCC(=O)O)C(=O)O)cc3)c2c(=O)[nH]1", "note": "[Pemetrexed]", "startle response to 20-s acoustic pulses": -4.56}
{"smiles": "CCCc1nc(C(C)(C)O)c(C(=O)O)n1Cc1ccc(-c2ccccc2-c2nnn[nH]2)cc1", "note": "[Olmesartan]", "startle response to 20-s acoustic pulses": 7.62}
{"smiles": "Nc1nc(NC2CC2)c2ncn([C@H]3C=C[C@@H](CO)C3)c2n1", "note": "[Abacavir hemisulfate]", "startle response to 20-s acoustic pulses": 6.56}
{"smiles": "OCc1cc(C(O)CNCCCCCCOCCCCc2ccccc2)ccc1O", "note": "(stereo not given) [Salmeterol xinafoate]", "startle response to 20-s acoustic pulses": -5.23}
{"smiles": "Cn1cnc([N+](=O)[O-])c1Sc1ncnc2[nH]cnc12", "note": "[Azathioprine]", "startle response to 20-s acoustic pulses": -1.29}
{"smiles": "CC(C)COCC(CN(Cc1ccccc1)c1ccccc1)N1CCCC1", "note": "(stereo not given) [Bepridil hydrochloride]", "startle response to 20-s acoustic pulses": -5.17}
{"smiles": "O=c1n(CCCN2CCN(c3cccc(Cl)c3)CC2)nc2ccccn12", "note": "[Trazodone hydrochloride]", "startle response to 20-s acoustic pulses": 2.64}
{"smiles": "COc1cc2nc(N3CCN(C(=O)c4ccco4)CC3)nc(N)c2cc1OC", "note": "[Prazosin hydrochloride]", "startle response to 20-s acoustic pulses": 5.19}
